Reference: PubChem BioAssay (NCATS)
Results filed as inconclusive are left out. Entries that show only a call come without a potency. Calls of active or inactive are those of the source. Calls come from the whole dose curve; as a rule, active = well fitted cell-killing curve with a large enough effect; inconclusive = small, poorly fitted or top-dose-only effect; inactive = flat fitted curve, though single readings scatter.

Experiment: Cell Viability - SH-SY5Y (AID 544); note: nearly all actives have a fitted effect of over 55% in size
Conditions: SH-SY5Y neuroblastoma cell viability; viability change, negative = cytotoxic: at 92.2 µM (top of the series)
From the text: NIH Chemical Genomics Center [NCGC]
NIH Molecular Libraries Screening Centers Network [MLSCN]
National Institutes of Environmental Health Sciences [NIEHS]
National Toxicology Program [NTP]
We have developed a 1536-well cell-based assay for quantitative high throughput screening (qHTS) against a number of cell lines to determine in vitro cytotoxicity of small molecules. This particular assay uses the SH-SY5Y cell line which is derived from human neuroblastoma.
NCGC Assay Protocol Summary:
The CellTiter-Glo luminescent cell viability assay (Promega) is a homogeneous method to measure the number of viable cells in culture. The end point readout of this assay is based on quantitation of intracellular ATP, an indicator of metabolic activity, using the luciferase reaction. Luciferase catalyzes the oxidation of beetle Luciferin to oxyluciferin and light in the presence of ATP. The luminescent signal is proportional to amount of ATP present.
Using the CellTiter-Glo luminescent cell viability assay, the amount of cellular ATP was measured in the SH-SY5Y cell line with complete culture medium following compound treatment for 40 hours. The assay was performed in opaque white Kalypsys 1536-well plates. In the screen, tamoxifen and doxorubicin were used as positive controls. Library compounds were measured for their ability to cause acute toxicity in the cell line, as reflected by a decrease in intracellular ATP levels, in a concentration-dependent manner. […] AC50 values were determined from concentration-response data modeled with the standard Hill equation.
qHTS protocol for CellTiter Glo SH-SY5Y cellular assay
[Step] [Parameter] [Value] [Description]
1. Reagent; 5 uL; 1500 SH-SY5Y cells/well
2. Time; 5 hr; 37 °C incubation
4. Controls; 23 nL; Tamoxifen 0.34 uM to 100 uM & Doxorubicin 0.02 nM to 100 uM
5. Time; 40 hr; 37 °C incubation
6. Reagent; 5 uL; CellTiter Glo reagent
7. Time; 20 min; Room Temperature
8. Detection; Luminescence; Viewlux plate reader
Keywords: cell viability, cytotoxicity, SH-SY5Y cell line, luminescence, NTPHTS, NTPHTS_NCGC, NIEHS, EPA, DSSTox, MLSMR, MLSCN, NIH Roadmap, qHTS, NCGC
Potency is the fitted concentration of half-maximal effect.

Compound	viability change, negative = cytotoxic	Potency
CC(/C=C/C=C(C)/C=C/C(=O)O)=C\C=C\C=C(C)\C=C\C=C(C)\C=C\C(=O)O	-97% (active)	–
Cc1c2ccccc2c(C)c2c1ccc1ccccc12	–	7.94 µM (active)
COc1ccc([N+](=O)[O-])cc1N	–	inactive
CCCCC(CC)COC(=O)COc1ccc(Cl)cc1Cl (stereo not given)	–	inactive
CCCCCCCCC1CO1 (stereo not given)	–	inactive
c1c[nH]cn1	–	inactive
CC(=O)OC1CC(C)OC(C)O1 (stereo not given)	–	inactive
CCCCC(CC)COP(=O)(OCC(CC)CCCC)OCC(CC)CCCC (stereo not given)	–	inactive
COc1cc(-c2ccc(N=C=O)c(OC)c2)ccc1N=C=O	–	inactive
C=CC(=O)CC	–	inactive
CN(C)c1ccc(C(=N)c2ccc(N(C)C)cc2)cc1	–	10 µM (active)
C=Cc1cccc(C)c1	–	inactive
S=C(NC1CCCCC1)NC1CCCCC1	–	inactive
C/C=C1/C(=O)C[C@H]2[C@@H]3CCC4=CC(=O)CC[C@]4(C)[C@H]3CC[C@]12C	–	25.1 µM (active)
Cc1cc(-c2ccc(N=Nc3cc(S(=O)(=O)O)c4ccccc4c3N)c(C)c2)ccc1N=Nc1cc(S(=O)(=O)O)c2ccccc2c1N	–	31.6 µM (active)
c1ccc(COCc2ccccc2)cc1	–	inactive
NC(=O)Nc1nc2ccccc2[nH]1	–	inactive
C=CC(C)(O)CCCC(C)CCCC(C)CCCC(C)C (stereo not given)	–	inactive
CCN(CC)c1ccc2c(C)cc(=O)oc2c1	–	inactive
O=[N+]([O-])c1ccccc1Nc1ccccc1	–	inactive

Compound	viability change, negative = cytotoxic	Potency
c1ccc(SCCSc2ccccc2)cc1	–	inactive
CC(C)S	–	inactive
CC(=O)OC(C(=O)c1ccccc1)c1ccccc1 (stereo not given)	–	inactive
OC1CCCCC1	–	inactive
c1ccc2ncccc2c1	–	inactive
Cc1c(N)cccc1Cl	–	inactive
O=C(O)/C=C/c1ccc(/C=C/C(=O)O)cc1	–	inactive
CCOc1ccc2nc(N)sc2c1	–	inactive
O=Nc1ccc(Nc2ccccc2)cc1	–	2.51 µM (active)
OCC(CO)(CBr)CBr	–	inactive
Nc1cc(C(=O)O)c(O)c(S(=O)(=O)O)c1	–	inactive
Oc1cc2c(cc1O)[C@H]1c3ccc(O)c(O)c3OC[C@@]1(O)C2	-82.8% (active)	–
C=CC(=O)OCCCCCCOC(=O)C=C	-98.1% (active)	–
Cc1ccc(S(N)(=O)=O)cc1	–	inactive
c1ccc(Nc2cccc3ccccc23)cc1	–	inactive
CCN(CC)c1ccc(N)cc1	-88.7% (active)	–
Cc1ccc(O)c(N)c1	–	20 µM (active)
CCCCCCCCOc1ccc(C(=O)O)cc1	–	inactive
C/C=C/C=C/C=O	–	31.6 µM (active)
O=C(OCC1CO1)C1CCCCC1C(=O)OCC1CO1 (stereo not given)	–	25.1 µM (active)
